From PubChem BioAssay AID488 (PCMD, 2006)
About 40 (0.06%) of roughly 62,000 compounds were called active. The list comes from a sample in which actives are over-represented; it also holds similar structures and randomly drawn compounds. Unmarked numbers belong to inactive results. Rule as the data show it: active = inhibition above about 22% (passing the limit was not always enough); inconclusive = no clear call, values can overlap the other calls.

Biological target: Cathepsin B (Homo sapiens) (UniProt P07858)
Test: human cathepsin B blockade, pooled library – biochemical, compound mixtures, AMC fluorescence, primary screen (AID 488);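 also: 0% = enzyme without compound and 100% = no enzyme blank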
Conditions: Purified cathepsin B, AMC dipeptide fluorescence, hits give high values,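 ten-compound pools at 5 µM per compound and 50 µM total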

| SMILES | inhibition |
| --- | --- |
| O=C(NCc1ccc(Cl)c(Cl)c1)c1cccnc1 | -2.21% |
| COC(=O)COc1ccc(S(=O)(=O)Nc2ccc(NC(C)=O)cc2)cc1 | 0.2% |
| c1csc(-c2cn3c(n2)SCC3)c1 | 0.03% |
| CCCNc1ncnc2sc(C)c(C)c12 | 2.56% |
| O=C(NCCSc1ccccc1)c1ccco1 | 5.3% |
| NC(=O)C1CCN(C(=O)c2ccc(C(F)(F)F)cc2)CC1 | -1.58% |
| CN1CCN(CC(=O)C23CC4CC(CC(C4)C2)C3)CC1 | -16% |
| Cn1c(=O)n(C)c2cc(CNc3ccc(N4CCOCC4)c(C(=O)O)c3)ccc21 | -0.23% |
| COc1ccc(OC)c(CNC(=O)CCc2nc(-c3cccs3)no2)c1 | -0.11% |
| CC12COC3(C(=O)Nc4ccc(Cl)cn4)CC1CCC32C (configuration not stated) | 2.24% |
| CC1CCC(NC(=O)c2ccc(N3CCCC3=O)cc2)CC1 (configuration not stated) | -4.06% |
| COc1ccc(CC(=O)c2ccc(O)cc2O)cc1OC | -2.36% |
| CCOc1ccc(CC(=O)Nc2ccc(S(=O)(=O)Nc3cc(C)on3)cc2)cc1OCC | 3.38% |
| Cc1c(C(=O)Nc2ccccc2Cl)oc2ccc(S(=O)(=O)N3CCC4(CC3)OCCO4)cc12 | 6.83% |
| O=C(CCN1C(=O)C2C3C=CC(C3)C2C1=O)Nc1ccccc1F (configuration not stated) | 1.56% |
| CSCCC(NC(=O)c1ccc(=O)n(C)n1)c1nc2ccccc2[nH]1 (configuration not stated) | -2.06% |
| CCCS(=O)(=O)N1CCCC(C(=O)NCCN2CCCCC2C)C1 (configuration not stated) | 3.97% |
| CCOC(=O)c1ccc2[nH]c(C)c(CN3CCN(C)CC3)c(=O)c2c1 | 6.62% |
| COC(=O)c1ccc(CSc2nncn2C)cc1 | 6.61% |
| O=C(NCCN1C(=O)C2C3C=CC(C3)C2C1=O)Nc1ccccn1 (configuration not stated) | 7.59% |
| CCC1CCCCN1CCNC(=O)c1[nH]c(C)c(C(C)=O)c1C (configuration not stated) | 4.44% |

| SMILES | inhibition |
| --- | --- |
| COCCOC(=O)C1=C(C)N=c2s/c(=C\c3cccs3)c(=O)n2C1c1cccs1 (configuration not stated) | 5.37% |
| CCN(C(=O)CSc1ncn[nH]1)c1cccc2ccccc12 | 5.46% |
| CCc1ccccc1NC(=O)CSc1nnc([C@@H](NC(=O)OC(C)(C)C)C(C)C)o1 | 5.22% |
| COc1ccc(C(CC(=O)O)NC(=O)Cc2ccccc2)cc1 (configuration not stated) | -0.455% |
| COC(=O)c1cc(C(=O)CSc2nc(C)cc(C)n2)ccc1O | 1.56% |
| Cn1c2ccccc2c2c(C(=O)N3CCN(c4ccc(F)cc4)CC3)cn(C3CCCC3)c(=O)c21 | 4.51% |
| N#Cc1cccc(CSc2nnc(CCCO)n2-c2ccccc2)c1 | 22% |
| CC(=O)Nc1ccc(S(=O)(=O)Nc2ccc(N3CCOCC3)c(F)c2)cc1 | 1.35% |
| Cc1cc(NC(=O)COC(=O)c2ccc(F)c(S(=O)(=O)N3CCOCC3)c2)no1 | 5.21% |
| C=CCC(NCCCO)c1cccc(OC)c1OC (configuration not stated) | 0.355% |
| c1ccc2[nH]c(-c3nc4ccccc4[nH]3)nc2c1 | -5.47% |
| CSC1=N/C(=C\C=C\c2cccs2)C(=O)S1 | 9% |
| CC(c1nnc(SCC(=O)Nc2sccc2C#N)n1-c1ccc(Cl)cc1)N(C)C (configuration not stated) | 5.86% |
| COC(=O)C1=C(N)Oc2cc(C)oc(=O)c2C1c1cccnc1 (configuration not stated) | 1.64% |
| Nc1nonc1-c1nc2ccccc2n1Cc1ccc(F)cc1 | 79.6% (active) |
| CSc1ccc(Cl)c(C(=O)OCC(=O)N2CC(C)OC(C)C2)c1 (configuration not stated) | -10.2% |
| C=CCOc1ccc(C2/C(=C(\O)c3c(C)[nH]c(C(=O)OC)c3C)C(=O)C(=O)N2CCN(C)C)cc1 (configuration not stated) | -5.12% |
| COc1ccc(-c2ccnc(SCC(=O)N3CCOCC3)n2)cc1 | -0.81% |
| O=C1NC(Nc2nc3ccccc3s2)(C(F)(F)F)C(=O)N1C1CCCCC1 (configuration not stated) | 1.35% |
| CC1Cc2cc(/C(O)=C3\C(=O)C(=O)N(CCN4CCOCC4)C3c3ccccc3F)ccc2O1 (configuration not stated) | 3.23% |
| CCOC(=O)COc1ccc(Cl)cc1C1NC(=O)NC(C)=C1C(C)=O (configuration not stated) | -5.4% |

| SMILES | inhibition |
| --- | --- |
| COC(=O)C1=C(C)NC(=O)NC1/C=C/c1ccccc1 (configuration not stated) | 4.12% |
| O=C(Nc1ccc(Cl)cc1)c1ccsn1 | -2.12% |
| O=C(CSc1nnnn1-c1ccc2c(c1)CCC2)Nc1ccc2c(c1)OCCO2 | 0.15% |
| COc1cccc(C(CC(=O)NCCN2CCOCC2)NS(=O)(=O)c2ccc(C)cc2)c1OC (configuration not stated) | -2.29% |
| CCN(CC)P(=O)(/C(Cl)=C\Nc1c(C)n(C)n(-c2ccccc2)c1=O)N(CC)CC | -1.45% |
| CCCOc1ccc(NC(=O)C2CCCNC2=O)cc1 (configuration not stated) | 0.055% |
| COC(=O)C1C(=O)CC(C)(O)C(C(=O)OC)C1c1ccc2c(c1)OCO2 (configuration not stated) | 1.84% |
| CCN1CCN(c2c(Cl)cccc2NC(=O)c2ccc(Br)o2)CC1 | 5.68% |
| C=CCn1c(N)c(C(=O)OCC(C)C)c2nc3ccccc3nc21 | -4.76% |
| CC1=CC(C)(C)N(C(=O)CSc2nnc(-c3ccccc3)o2)c2ccc(C)cc21 | 1.93% |
| CCOC(=O)CSc1nnc(CNC(=O)c2cccs2)n1-c1cc(OC)ccc1OC | 0.53% |
| Cn1c(=O)c2c(nc(N3CCCCCC3)n2CC(=O)c2ccc(Br)cc2)n(C)c1=O | 6.96% |
| CC1=C(C(N)=O)C(c2ccc3c(c2)OCO3)n2nc(-c3cccc(C)c3)nc2N1 (configuration not stated) | -4.66% |
| CCOC(=O)CSc1nnc(CNC(=O)c2cccs2)n1-c1ccccc1 | 3.94% |
| CCOc1c(N2CCCCC2)c(=O)c1=O | -3.57% |
| CCOC(=O)N1CCN(C(=O)c2ccc(S(=O)(=O)c3ccc(C)cc3)c(NC(C)=O)c2)CC1 | 0.155% |
| COc1ccc2c(c1)C=CC1(O2)N(CCO)c2ccccc2C1(C)C (configuration not stated) | 2.88% |
| CC(C)(C)NC(=O)NC(=O)COC(=O)Cn1c(C(F)(F)F)nc2ccccc21 | 0.995% |
| CN1CCN(C(=O)C2C3C=CC(C3)C2C(=O)O)CC1 (configuration not stated) | 5.22% |
| CCCCn1c(CCCNC(=O)CC)nc2ccccc21 | 1.44% |
